NS1 inh: blocks influenza NS1 protein function; Potency, µM (top dose mostly 46.1 µM); 270,000 compounds, 0.4% hits; AID 2326; note: actives are rising curves; nearly all actives have a fitted effect of over 50% in size
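Recovery from NS1-induced slow growth read by OD600 in budding yeast switched to galactose assay medium (pH 6.0, -URA) at 1:100 dilution. Compound 23 nl per well; the matching strain lacking NS1 serves as control.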
SARS PLP yeast: SARS-CoV PLP inhibition in yeast; S. cerevisiae expressing SARS-CoV PLpro, growth rescue; Potency, µM (highest dose often 32.9 µM), hits mostly activators; 330,000 compounds, 0.19% hits; AID 485353; note: nearly all actives have a fitted effect of over 55% in size
CHX counter: counter-screen for Shiga toxin inhibitors: cycloheximide protein synthesis inhibition | cell reporter, cycloheximide protein synthesis inhibition counterscreen | max response, % | AID 2314 | 300,000 compounds, 12% hits; in the data active = max response mostly above about 13%, no sharp cut-off; inactive = mostly below about 14%; note: read at 38.3 µM for the half of the compounds with a filed dose
Pf growth 96h: P. falciparum growth inhibition at 96 hour, primary screen for plastid delayed-death inhibitors; 320,000 compounds, 6.9% hits; Potency, µM (highest dose often 28.7 µM), hits mostly inhibitors; P. falciparum luciferase reporter growth, 96 h; active = well fitted inhibition curve with a large enough effect; inconclusive = small, poorly fitted or top-dose-only effect, or another doubt; inactive = no such curve, though single readings can be large or run the other way
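96 h incubation, 37 C, 5% CO2, of luciferase-reporter P. falciparum-infected RBCs (2% hematocrit, 0.05% parasitemia final) with test compounds; endpoint luminescence.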
Pf growth 48h: P. falciparum growth inhibition at 48 hours (one generation) | Potency, µM (doses to about 28.7 µM), hits mostly inhibitors | P. falciparum luciferase growth in erythrocytes, 48 h | 310,000 compounds, 5.9% hits | AID 504832; active = well fitted inhibition curve with a large enough effect; inconclusive = small, poorly fitted or top-dose-only effect, or another doubt; inactive = no such curve, though single readings can be large or run the other way
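Firefly luciferase activity from engineered P. falciparum reports growth; inhibitors lower the luminescent signal. Cultures contained 2% hematocrit erythrocytes at 0.1% final parasitemia.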
Shiga toxin inh: blocks Shiga toxin action in Vero cells. inhibition, % at 38.7 µM. 290,000 compounds, 9.2% hits. Vero cells, Shiga toxin protein synthesis inhibition reporter; in the data active = inhibition mostly above about 28%, no sharp cut-off; inactive = mostly below about 43%
Of the large screens only hits and unclear results are named; the others gave an inactive call. Only some compounds are listed: those with a hit (about 21% of all), similar ones and a draw of the others. Unless noted, calls come from the whole dose curve.

COc1cc(NC(=O)c2cccnc2)ccc1-c1cc2ccccc2oc1=O	none (no result: NS1 inh)
CC(CC=O)CCCC(C)(C)O (stereo not drawn)	none (no result: NS1 inh, SARS PLP yeast, CHX counter, Shiga toxin inh)
O=C(NC(=S)N1CCc2ccccc21)c1ccccc1	Pf growth 96h inconclusive, Pf growth 48h inconclusive
CC(/C=C/c1ccccc1)=N\NC(=O)c1ccc(Br)cc1	Pf growth 48h inconclusive (no result: NS1 inh)
O=C(c1cc2c(s1)CCCC2)N1CCN(c2ccccc2)CC1	CHX counter 24.5, Shiga toxin inh 151.1 (no result: NS1 inh)
CCCOc1ccc(C(=O)Nc2nc(C)c(Cc3ccc4c(c3)OCO4)s2)cc1	CHX counter 24, Pf growth 96h inconclusive, Pf growth 48h 10µM, Shiga toxin inh 72
N#CC[C@H](Cc1ccccc1)N1CC[C@@H](O)CCC1=O	none
N/C(=N\OC(=O)c1cccc(Cl)c1)c1cccnc1	CHX counter 47.5, Shiga toxin inh 98.6
CN(C(=O)c1ccc(NC(=O)Cc2ccc(NC(=O)C3CCN(C(=O)c4ccccc4)CC3)cc2)cc1)C1CC1	Pf growth 96h 6.6µM, Pf growth 48h inconclusive (no result: NS1 inh, CHX counter, Shiga toxin inh)
O=C(c1cccc(Cl)c1)c1nn(-c2ccccc2)c(=O)cc1C(F)(F)F	Pf growth 96h 13.1µM, Pf growth 48h inconclusive
COc1ccc(-c2nc(-c3ccccn3)ncc2S(C)(=O)=O)cc1	none (no result: NS1 inh)
N#Cc1cccc(NC(=O)CN2C(=O)NC3(CCCCCC3)C2=O)c1	Pf growth 96h inconclusive (no result: NS1 inh, CHX counter, Shiga toxin inh)
COc1ccc(C(=O)c2c[nH]cc2-c2ccccc2)cc1	none
Cc1ccc(S(=O)(=O)N2CCOCC2)cc1C(=O)NCc1cccnc1	none (no result: Pf growth 96h)
O=C(/C=C/c1ccccc1)NCCOc1ccccc1	CHX counter 39, Shiga toxin inh 77
CC(C)(C)c1ccc(CSc2ccc(S(=O)(=O)N3CCOCC3)cn2)cc1	Pf growth 96h inconclusive, Pf growth 48h 10µM (no result: NS1 inh, CHX counter, Shiga toxin inh)
C/C(=N/NC(=O)CN1CCN(Cc2ccccc2Cl)CC1)c1ccco1	Pf growth 96h inconclusive, Pf growth 48h inconclusive
COc1cccc(OC)c1C(=O)Nc1ccc(S(=O)(=O)N2CCCCC2)cc1	Pf growth 96h 3.3µM
O=c1oc(-c2ccccc2F)nc2scc(-c3ccccc3)c12	CHX counter 21, Pf growth 96h inconclusive, Shiga toxin inh 32
COC(=O)Nc1ccc(S(=O)(=O)NCCCCCC(=O)O)cc1	Pf growth 96h 2.9µM
NC(=O)C1CC(=O)N(c2ccc(OCc3c(F)cccc3Cl)cc2)C1 (stereo not drawn)	none
Cc1ccc(-n2c(C)cc(C3N=C(N)Nc4nc5ccccc5n43)c2C)c(C)c1 (stereo not drawn)	Pf growth 48h 8.3µM
NC(=O)[C@@H]1CCCN1C(=O)C(Cc1cnc[nH]1)NC(=O)C1CCC(=O)N1 (stereo partly drawn)	none (no result: NS1 inh, SARS PLP yeast, Pf growth 96h, Pf growth 48h)
Clc1ccc(-c2ccc(CN3CCCCC3)o2)cc1	CHX counter 25, Pf growth 96h inconclusive, Shiga toxin inh 39
CC(=O)Oc1ccc(C(=O)Nc2cc(C)on2)cc1	CHX counter 30, Shiga toxin inh 88
CCNc1nc(NCC)nc(OCCOC(C)=O)n1	Pf growth 96h 4.1µM
CCCOc1cc(C)c(S(=O)(=O)n2ccc(C)n2)cc1C	none (no result: SARS PLP yeast, Pf growth 96h)
Cc1ccccc1NC(=O)c1cc(S(=O)(=O)N2CCOCC2)ccc1F	none
CCCCOc1ccc(CSCCN=C(N)N)cc1	CHX counter 31, Pf growth 48h inconclusive, Shiga toxin inh 42
Cc1cccc(C)c1NCC(=O)N1CCN(Cc2ccccc2)CC1	none
Cc1ccc(C(C)NC(=O)CSc2ccc(S(=O)(=O)N3CCOCC3)cn2)cc1C (stereo not drawn)	Pf growth 96h inconclusive, Pf growth 48h 12µM (no result: NS1 inh, CHX counter, Shiga toxin inh)
CCOc1ccccc1NC(=O)CSc1nnc(C2CC2)n1CC	Pf growth 96h inconclusive
O=C(Nc1ccnn1C1CCN(C2CCCCC2)CC1)c1cccc(F)c1	none
O=C(Nc1cc(F)c(Br)cc1F)c1ccc(Cl)cc1	CHX counter 34, Shiga toxin inh 111
S=C(N/N=C/c1ccc(Cl)cc1)N1CCOCC1	CHX counter 41, Shiga toxin inh 97
CCN(CC)C(=O)C1=C(C)Nc2ncnn2C1c1cccnc1 (stereo not drawn)	none
CC(=O)C1=C(C)NC(SCC(=O)Nc2nc3ccccc3s2)=C(C#N)C1c1ccc(Cl)cc1 (stereo not drawn)	NS1 inh inconclusive, CHX counter 21.6, Pf growth 96h 6.57µM, Pf growth 48h 7.38µM
Cc1ccc(C(C(=O)NC2CCCCC2)N2CCCC2)cc1 (stereo not drawn)	Pf growth 96h inconclusive
Cc1ccc(-c2ccc(SCC(=O)Nc3nonc3C)nn2)cc1	CHX counter 27, Shiga toxin inh 42
CC1CCCC(C)N1C(=O)CSc1nnc(COc2ccccc2)n1-c1ccccc1 (stereo not drawn)	Pf growth 96h 14.7µM (no result: Pf growth 48h)
O=C(NCCN1CCc2ccccc2C1)Nc1ccc(F)cc1	none
Cc1csc(SCC(=O)c2cc(C)n(Cc3cccs3)c2C)n1	CHX counter 17, Shiga toxin inh 32 (no result: Pf growth 96h)
CCOc1ccc(S(=O)(=O)N2CCC(C(=O)NCc3cccnc3)CC2)cc1C	none
Cc1nc2ccc(NC(=O)N(C(C)C)C(C)C)cc2s1	CHX counter 35, Shiga toxin inh 53 (no result: Pf growth 48h)
COc1ccc(C2(c3ccc(OC)cc3)NC(=O)N(CC(=O)Nc3ccc(C(=O)N(C)C)cc3)C2=O)cc1	Pf growth 96h inconclusive, Pf growth 48h inconclusive
CCc1ccccc1NCC(=O)Nc1ccc(Cl)c(C(F)(F)F)c1	Pf growth 96h inconclusive
O=C(c1ccc(S(=O)(=O)N2CCCC2)cc1)N1CCN(c2cccc(Cl)c2)CC1	Pf growth 96h inconclusive, Pf growth 48h inconclusive
O=C(NC(NC(=S)N1CCOCC1)C(Cl)(Cl)Cl)c1ccc(Cl)cc1 (stereo not drawn)	Pf growth 48h inconclusive
COc1ccc(OC)c(NC(=O)COC(=O)c2c3c(nc4ccccc24)CCCC3)c1	Pf growth 48h 8.3µM (no result: Pf growth 96h)
O=C(Nc1ncc(Cc2ccccc2)s1)C1COc2ccccc2O1 (stereo not drawn)	CHX counter 43, Shiga toxin inh 126
OCCC1CN(Cc2ccccc2-c2ccco2)CCN1Cc1ccccc1 (stereo not drawn)	Pf growth 96h 9.3µM, Pf growth 48h inconclusive
CCOc1cc(C)c(S(=O)(=O)NC2CCCCC2)cc1C	none
CCC(=O)C1CCCN(C(=O)c2ccc(OC3CCN(C(=O)c4cccnc4)CC3)cc2)C1 (stereo not drawn)	none
O=C(Nc1ccnn1C1CCN(Cc2cc3ccccc3[nH]2)CC1)C1CCOC1 (stereo not drawn)	Pf growth 96h 5.2µM
Cc1ccc(N2CC(C(=O)OCC(=O)c3ccc(F)cc3)CC2=O)cc1 (stereo not drawn)	Pf growth 96h 2.9µM
COc1ccc(/C(C)=N/NC(=O)CNC(=O)CCc2ccccc2)c(OC)c1	none
O=C(Nc1ccc(-c2nc3ccccc3o2)cc1)c1ccc2c(c1)OCO2	Pf growth 96h inconclusive, Pf growth 48h inconclusive (no result: SARS PLP yeast)
O=C1NCCCC1C(=O)N1CCN(C(=O)C2CCCNC2=O)CC1 (stereo not drawn)	Pf growth 48h 11.7µM

Screening data: PubChem, National Center for Advancing Translational Sciences (NCATS)
